The values that follow come from PubChem BioAssay.

For one test, the target named is Albumin (Bos taurus) (UniProt P02769). Briefly: compounds binding labelled BSA control protein – biochemical, small-molecule microarray, Alexa647 label, 635/667 nm fluorescence, artefact control for SMM control protein annotation, profiling panel (AID 1118).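 Note: score merges 667 nm emission intensity and signal-to-noise per printed compound spot.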 The following applies: BSA-A647 binding, fluorescence 635 nm, higher = more signal.
A short description of test [1]: probe aXIP binding to arrayed compounds – biochemical, NeuroSMM set, 635/667 nm fluorescence, primary screen (AID 1119).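 Note: probe is the protein aXip251-270 applied at 1 µg/mL to compound-printed slides; binding of probe to printed compounds measured as 667 nm fluorescence plus signal to noise.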 The following applies: small-molecule microarray, higher = more signal, called active from +8 up or from −8 down.
The nature of test [2]: probe aNOTCH3 binding on compound microarray – biochemical, small-molecule microarray, 635/667 nm fluorescence, primary screen (AID 1120).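 Note: probe is a biotin-tagged antibody raised against NOTCH3 rather than NOTCH3 protein; score merges spot fluorescence near 667 nm with spot signal to noise.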 The conditions noted are these: higher = more signal.
Test [3] can be described thus: probe aNOTCH2 binding on compound microarray – biochemical, small-molecule microarray, 635/667 nm fluorescence, primary screen (AID 1121).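 Note: score merges feature fluorescence read at 667 nm with its signal to noise.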 The following applies: higher = more signal.
In test [4] the target is Carbonic anhydrase 2 (Homo sapiens) (UniProt P00918). Briefly: compounds binding carbonic anhydrase 2 – biochemical, small-molecule microarray, Alexa647-labelled CAII, profiling panel (AID 1122). The following applies: CAII-A647 binding fluorescence, higher = more signal.
Test [5] in a line: COS7 lysate on small-molecule microarray, probe aHis, 635 nm (AID 1123).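 Note: z-score combines 667nm fluorescence intensity with signal-to-noise per printed compound spot.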 The following applies: COS7 cell lysate, fluorescence, higher = more signal.
A short description of test [6]: probe aLAP1 signal on lysate-treated microarray – cell lysate, small-molecule microarray, COS7 lysate, primary screen (AID 1124).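 Note: lysate comes from COS7 cells expressing LAP1 and is applied at 0.3 µg/mL; score merges spot fluorescence near 667 nm with signal-to-noise over triplicate slides.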 The conditions noted are these: probe aLAP1, fluorescence, higher = more signal.
Another test deals with Sam68 (KHDRBS1). Briefly: compounds binding KHDRBS1 protein – biochemical, small-molecule microarray, 635 nm fluorescence, primary screen (AID 1125).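 Note: score merges 667 nm channel intensity with signal to noise over triplicate slides.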 The conditions noted are these: higher = more signal.
Test [7] relates to Chordin-like protein 2 (CHRDL2). Briefly: compounds binding chordin-like 2 – biochemical, small-molecule microarray, 635 nm fluorescence, primary screen (AID 1126).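 Note: printed compound slides probed with Chrdl2 protein at 4 µg/mL for 1 h at 4 C; score merges 667 nm emission intensity with signal to noise over three replicate slides.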 The following applies: fluorescence 635 nm, higher = more signal.
Test [8] concerns the target Concanavalin-A (Canavalia ensiformis) (UniProt P02866). Briefly: compounds binding concanavalin A lectin – biochemical, small-molecule microarray, Alexa647 label, 635 nm, artefact control for SMM control protein annotation, primary screen (AID 1127).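 Note: z combines 667 nm emission intensity with signal-to-noise across three replicate slides.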 The conditions noted are these: ConA-A647 binding fluorescence, higher = more signal.

Active and inactive are the calls of the source.

Albumin (Bos taurus), sequence (P02769 whole entry, looked up): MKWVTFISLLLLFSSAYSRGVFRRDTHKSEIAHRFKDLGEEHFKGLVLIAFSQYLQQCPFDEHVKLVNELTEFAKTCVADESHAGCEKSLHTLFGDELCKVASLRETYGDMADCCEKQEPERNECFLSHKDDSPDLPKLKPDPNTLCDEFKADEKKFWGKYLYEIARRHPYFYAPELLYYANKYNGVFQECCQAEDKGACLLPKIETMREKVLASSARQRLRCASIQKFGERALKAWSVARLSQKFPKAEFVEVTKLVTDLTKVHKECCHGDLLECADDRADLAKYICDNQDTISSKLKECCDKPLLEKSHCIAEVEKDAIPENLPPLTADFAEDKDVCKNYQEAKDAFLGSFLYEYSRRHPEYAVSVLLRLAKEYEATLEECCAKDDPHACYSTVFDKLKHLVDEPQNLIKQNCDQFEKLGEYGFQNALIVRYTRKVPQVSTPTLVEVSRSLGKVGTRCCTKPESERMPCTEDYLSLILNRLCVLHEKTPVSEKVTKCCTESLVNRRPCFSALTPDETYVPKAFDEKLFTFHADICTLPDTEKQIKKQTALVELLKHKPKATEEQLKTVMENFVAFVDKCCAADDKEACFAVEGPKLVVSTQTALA
Concanavalin-A (Canavalia ensiformis), sequence (P02866 whole entry, looked up): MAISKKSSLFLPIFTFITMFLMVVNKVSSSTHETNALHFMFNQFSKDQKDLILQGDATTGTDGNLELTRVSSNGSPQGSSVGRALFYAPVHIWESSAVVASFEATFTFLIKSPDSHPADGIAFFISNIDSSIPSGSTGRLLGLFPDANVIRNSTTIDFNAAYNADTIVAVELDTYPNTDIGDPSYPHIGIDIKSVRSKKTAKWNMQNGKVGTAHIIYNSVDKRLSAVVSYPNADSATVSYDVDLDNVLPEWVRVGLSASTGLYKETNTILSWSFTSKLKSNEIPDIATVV

Consider `CCCCCN1CC=CC23O[C@@H]4/C=C\CCCOC(=O)C4[C@H]2C(=O)N(CCCCCCO)[C@@H]3C1=O` (stereo not given in full), for which the composite z-score is -0.0739 with Albumin (Bos taurus); -0.262 in test [2]; -0.153 in test [3]; 0.858 in test [4]; 2.05 in test [5]; 1.14 in test [6]. Further, the composite z-score in the test on Sam68 (KHDRBS1) was -0.542; in test [7], -1.01; in test [8] it was -0.74. Moreover, the composite Z-score in [1] was -0.328 (inactive).
Consider `C=CC(COC(C)=O)NS(=O)(=O)c1ccc(Br)cc1` (stereo not given), for which the composite z-score with Albumin (Bos taurus) was -0.68; in [2], -0.0337; in test [3], -0.133; in test [4], -0.0235; in test [5], -0.01; in test [6], 0.0423. Besides, the figures for the composite z-score (with Sam68 (KHDRBS1); in test [7]; in [8]) were 0.591, 0.912 and 0.682, respectively. Moreover, the composite Z-score in [1] was 0.0518 (inactive).
Take `CC(C)CNC(=O)[C@@H]1c2ccccc2C(=O)N(Cc2cc(C(F)(F)F)cc(C(F)(F)F)c2)[C@H]1c1ccc(CO)cc1`: the composite z-score with Albumin (Bos taurus) was -0.881; in test [2], 0.0596; in test [3], 0.127; in test [4], 0.5; in test [5] it was 0.361; in test [6], 0.0574. Also, the composite z-score in the test on Sam68 (KHDRBS1) is -0.636; in test [7], -0.629; in test [8] it was -0.928. Moreover, the composite Z-score in test [1] was 0.0089 (inactive).
`CC(C)(C)OC(=O)CC[C@]1(C(=O)N2CCCCC2)N=C(c2ccc(OCCCO)cc2)O[C@H]1c1ccccc1N=[N+]=[N-]`: the composite z-score with Albumin (Bos taurus) is 0.657; in test [2] it was 0.128; in [3], -0.0391; in test [4], 0.528; in test [5], 2.05; in test [6], -0.0995. The composite z-score in the test on Sam68 (KHDRBS1) was 1.25; in test [7], -0.292; in test [8], 1.19. In addition, the composite Z-score in test [1] was 2.33 (inactive).
For the compound `Cc1ccc(S[C@]2(C(=O)O)CC(=O)N(C3Cc4ccccc4C3)[C@@H]2c2ccc(CO)cc2I)cc1`, the composite z-score with Albumin (Bos taurus) was -0.133; in test [2], -0.0725; in test [3] it was -0.0799; in [4], 0.675; in [5], 1.1; in test [6], 0.672. For the same compound, the composite z-score in the test on Sam68 (KHDRBS1) was -0.0018; in test [7], 0.0442; in [8], 0.181. In [1], the composite Z-score was -0.0549 (inactive).
Turning to `CN(C)CCCCNC(=O)[C@H]1C[C@H]2C(=O)N[C@@H](Cc3ccccc3)C(=O)N2[C@H]1c1ccc(O)cc1`, the composite z-score was 0.356 with Albumin (Bos taurus); 0.143 in test [2]; -0.0684 in [3]; 0.158 in test [4]; 0.538 in test [5]; 0.263 in test [6]. Further, the composite z-score in the test with Sam68 (KHDRBS1) came out at 1.3; in [7], 0.956; in test [8], 0.863. Moreover, the composite Z-score in test [1] was 0.124 (inactive).
`COC(=O)C(CC#Cc1ccc2c(c1)[C@]1(C(=O)N2)[C@H](c2ccc(OCCO)cc2)N2[C@H](c3ccccc3)[C@H](c3ccccc3)OC(=O)[C@H]2[C@@H]1C(=O)NC[C@H](O)c1ccccc1)C(=O)OC`: the composite z-score in the test with Albumin (Bos taurus) was 0.819; in [2], 0.0556; in test [3], -0.115; in test [4], 0.497; in [5], 1.97; in test [6], -0.131. Moreover, the composite z-score in the test on Sam68 (KHDRBS1) was 1.29; in test [7], -0.28; in [8] it was 1.14. Also, the composite Z-score in test [1] was 0.0996 (inactive).
Turning to `O=C1O[C@H](c2ccccc2)[C@H](c2ccccc2)N2[C@H]1[C@@H](C(=O)O)[C@]1(C(=O)Nc3ccc(C#CC4(O)CCCCCC4)cc31)[C@H]2c1ccc(OCCO)cc1`, the composite z-score with Albumin (Bos taurus) was 0.906; in test [2], 0.0876; in [3], -0.0727; in test [4], 0.672; in [5] it was 2.58; in [6], 0.78. For the same compound, the results for the composite z-score (in the test on Sam68 (KHDRBS1); in test [7]; in test [8]) were 1.29, -0.862 and 1.06, respectively. In test [1], the composite Z-score was -0.0503 (inactive).
On to `COCC(=C=CC[C@H](O)c1ccc(OCCO)cc1)C[C@H](O)c1cc(Cl)cc(Cl)c1O`, for which the composite z-score was -0.679 in the test with Albumin (Bos taurus); 0.114 in [2]; -0.122 in test [3]; 0.718 in test [4]; -1.65 in [5]; 0.359 in test [6]. The composite z-score in the test on Sam68 (KHDRBS1) came out at 1.17; in test [7] it was 0.923; in test [8], 0.661. The composite Z-score in test [1] is -0.566 (inactive).
As to `[N-]=[N+]=NCc1ccccc1C[C@@]1(C(=O)N2CCOCC2)N=C(c2ccc(OCCCO)cc2)O[C@@H]1c1ccccc1CN=[N+]=[N-]`, the composite z-score in the test with Albumin (Bos taurus) was determined as 0.922; in test [2], 0.713; in test [3], 0.266; in test [4], 0.586; in test [5], 2.61; in test [6] it was 1.29. Besides, the composite z-score in the test on Sam68 (KHDRBS1) was 1.31; in [7], -0.725; in test [8], 1.14. Also, the composite Z-score in test [1] is 0.696 (inactive).
As to `COc1ccc([Si](C)(C)[C@@H]2[C@@H](CC(=O)N(CCO)Cc3ccccc3)O[C@]3(C(=O)N(C)c4ccccc43)[C@H]2C)cc1`, the composite z-score with Albumin (Bos taurus) was determined as 0.751; in test [2], 0.0964; in test [3], 0.0022; in test [4], 0.516; in [5], 0.855; in [6], 0.0123. Further, the composite z-score amounted to 1.31 in the test on Sam68 (KHDRBS1), 1.43 in [7] and 1.12 in test [8]. The composite Z-score in test [1] is 0.26 (inactive).
